# Among all 360,000 compounds or so, about 16,000 (4.4%) were called active. Not shown: some 9% with an inconclusive outcome. Only a selection was taken, and actives are over-represented in it overall. Values without a mark were called inactive. The call rests on the fitted dose curve; in most records, active means well fitted inhibition curve with a large enough effect; inconclusive means small, poorly fitted or top-dose-only effect; inactive means no such curve, though single readings can be large or run the other way.
# Target: Bromodomain adjacent to zinc finger domain protein 2B (Homo sapiens) (UniProt Q9UIF8)
# Assay: qHTS Assay for Inhibitors of BAZ2B; further: nearly all actives have a fitted effect of over 60% in size
# Conditions: AlphaScreen BAZ2B-H3K14Ac peptide displacement; series mostly up to 114 µM; activity change, negative = inhibition: at the top concentration
# In short: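 Complex of BAZ2B and biotin-H3K14Ac (50 nM apiece) forms over 30 min at RT, then faces library compounds up to 110 uM for another 30 min; AlphaScreen beads added, 20 min dark incubation, luminescence read.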
# On the % scale 0 is the no-effect control and ±100 the full control effect; potency means the concentration at half of the fitted maximal effect.
# Chain of Bromodomain adjacent to zinc finger domain protein 2B (Homo sapiens) (Q9UIF8 whole entry, looked up, the tested form may be a part): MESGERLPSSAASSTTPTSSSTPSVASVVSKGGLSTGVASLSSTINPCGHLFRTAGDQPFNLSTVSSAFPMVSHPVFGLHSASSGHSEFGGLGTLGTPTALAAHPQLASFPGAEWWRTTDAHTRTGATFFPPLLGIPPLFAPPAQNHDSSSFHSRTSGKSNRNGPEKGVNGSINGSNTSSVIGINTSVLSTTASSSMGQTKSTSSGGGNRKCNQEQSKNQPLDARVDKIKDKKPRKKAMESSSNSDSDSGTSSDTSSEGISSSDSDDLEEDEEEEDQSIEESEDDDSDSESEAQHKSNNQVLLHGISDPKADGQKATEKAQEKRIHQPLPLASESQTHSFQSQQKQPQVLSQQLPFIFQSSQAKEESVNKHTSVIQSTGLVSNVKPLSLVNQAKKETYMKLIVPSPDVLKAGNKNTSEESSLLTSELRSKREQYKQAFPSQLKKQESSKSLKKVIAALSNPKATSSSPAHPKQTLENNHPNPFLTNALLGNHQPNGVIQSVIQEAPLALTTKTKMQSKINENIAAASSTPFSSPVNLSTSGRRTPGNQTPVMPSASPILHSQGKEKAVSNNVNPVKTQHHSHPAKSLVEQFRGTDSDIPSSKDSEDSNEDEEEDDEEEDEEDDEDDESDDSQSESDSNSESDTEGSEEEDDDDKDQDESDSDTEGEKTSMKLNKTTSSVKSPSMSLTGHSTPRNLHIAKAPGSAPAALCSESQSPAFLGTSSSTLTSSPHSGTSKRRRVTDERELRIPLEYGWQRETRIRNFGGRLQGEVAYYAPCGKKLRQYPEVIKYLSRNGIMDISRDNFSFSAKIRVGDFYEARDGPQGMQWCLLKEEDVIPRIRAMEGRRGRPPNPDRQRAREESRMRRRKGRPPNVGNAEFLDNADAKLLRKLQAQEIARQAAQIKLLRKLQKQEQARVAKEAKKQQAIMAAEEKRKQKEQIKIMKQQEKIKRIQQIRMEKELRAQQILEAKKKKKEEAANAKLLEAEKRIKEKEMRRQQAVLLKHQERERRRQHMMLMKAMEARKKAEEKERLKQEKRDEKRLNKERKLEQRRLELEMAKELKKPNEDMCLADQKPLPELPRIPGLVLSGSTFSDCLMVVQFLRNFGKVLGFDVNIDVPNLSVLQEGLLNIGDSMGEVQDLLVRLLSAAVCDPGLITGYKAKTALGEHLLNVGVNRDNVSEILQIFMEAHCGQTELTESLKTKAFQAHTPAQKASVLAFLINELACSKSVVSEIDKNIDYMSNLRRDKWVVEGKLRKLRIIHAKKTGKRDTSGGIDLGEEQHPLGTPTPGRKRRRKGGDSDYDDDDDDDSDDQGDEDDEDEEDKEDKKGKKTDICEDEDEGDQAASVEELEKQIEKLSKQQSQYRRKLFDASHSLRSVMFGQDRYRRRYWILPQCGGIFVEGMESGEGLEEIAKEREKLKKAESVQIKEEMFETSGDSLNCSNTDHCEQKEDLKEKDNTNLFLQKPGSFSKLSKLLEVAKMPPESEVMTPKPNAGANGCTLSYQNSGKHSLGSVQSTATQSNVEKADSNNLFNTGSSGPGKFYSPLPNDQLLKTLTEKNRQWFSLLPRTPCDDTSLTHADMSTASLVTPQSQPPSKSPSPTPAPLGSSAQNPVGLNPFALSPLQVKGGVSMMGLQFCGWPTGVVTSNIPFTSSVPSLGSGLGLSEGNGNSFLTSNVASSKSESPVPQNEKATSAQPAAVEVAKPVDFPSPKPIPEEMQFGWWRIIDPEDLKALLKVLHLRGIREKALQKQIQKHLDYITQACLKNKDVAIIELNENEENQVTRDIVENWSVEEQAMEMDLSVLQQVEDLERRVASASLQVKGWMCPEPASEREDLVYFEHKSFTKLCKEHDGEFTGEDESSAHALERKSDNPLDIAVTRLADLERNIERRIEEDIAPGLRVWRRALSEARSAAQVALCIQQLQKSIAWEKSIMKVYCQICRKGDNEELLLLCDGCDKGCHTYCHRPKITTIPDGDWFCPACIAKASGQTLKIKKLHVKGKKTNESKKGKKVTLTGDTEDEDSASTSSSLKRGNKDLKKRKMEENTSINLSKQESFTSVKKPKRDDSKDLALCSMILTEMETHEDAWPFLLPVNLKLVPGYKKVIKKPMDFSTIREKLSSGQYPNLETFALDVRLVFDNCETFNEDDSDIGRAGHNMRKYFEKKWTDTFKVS
Compound,"activity change, negative = inhibition [%]",Potency
Oc1c(CN2CCN(c3ccc(F)cc3)CC2)cc(Cl)c2cccnc12,–,22.4 µM (active)
CC(=O)n1c(C=Nc2ccccc2)c(O)c2ccccc21,34.9,–
O=C(N/N=C/c1ccccn1)c1cccc(NC(=O)c2ccc(Cl)cc2)c1,14.4,–
Cc1cc(C)c2oc(C(=O)Nc3ccc(S(=O)(=O)N4CCCCCC4)cc3)cc(=O)c2c1,-12,–
CCc1ccccc1NC(=O)c1sc2nc3c(cc2c1N)CN(Cc1ccccc1)CC3,-6.05,–
COc1cccc(CC(=O)Nc2ccc(-c3csc(C)n3)cc2)c1,-13.6,–
c1ccc2c(C[n+]3csc4ccccc43)cccc2c1,–,56.2 µM (active)
O=C(CN1C(=O)C2C3CCC(C3)C2C1=O)Oc1ccc2ccccc2c1 (configuration not stated),8.38,–
COc1ccc(Cn2ccn(Cc3cccc(OC)c3)c(=O)c2=O)cc1,-26.1,–
COc1cc(-n2c(C)nc3cc(C(=O)NCc4ccco4)ccc32)cc(OC)c1OC,–,56.2 µM (active)
Cc1ccc(NC(=S)NCCc2ccc(Cl)cc2)c(C)c1,–,79.4 µM (active)
COc1cccc(C(=O)N(Cc2cccc(Cl)c2)Cc2ccco2)c1,27,–
O=C(CCn1ccc([N+](=O)[O-])n1)Nc1nccs1,-7.33,–
Cc1ccccc1CSc1nnc(-c2ccccn2)n1N,–,28.2 µM (active)
C#CCOCCOCCOCCNc1nc(N2CCN(C(=O)[C@H](CCC(=O)O)n3cc(C(N)CO)nn3)CC2)nc(N2CCN(C(=O)[C@H](CCCCN)n3cc(C(N)[C@H](C)CC)nn3)CC2)n1 (some centres not stated),–,14.1 µM (active)
Cc1ccccc1NC(=O)Cn1c(=O)n(CCc2ccccc2)c(=O)c2ccccc21,1.27,–
N#Cc1nc(COc2ccc(-c3ccccc3)cc2)oc1NCc1cccnc1,–,11.2 µM (active)
CCCCc1nc2ccccc2c(NC(=O)CN2CCN(C)CC2)c1CCC,–,50.1 µM (active)
N#Cc1c(-c2ccc(Cl)cc2)c2c([nH]c1=S)CCCC2,-11.4,–
C/C=C/c1ccc(OCCOc2ccc(C=O)cc2OC)c(OC)c1,-0.85,–
CN1/C(=c2/s/c(=C3/C(=O)N(c4ccccc4)NC3=Nc3ccccc3)n(C)c2=O)C(C)(C)c2ccccc21,–,10 µM (active)
Cc1cccc(-c2nc(SCc3ccc(Br)cc3)n3[nH]c(=O)cc3n2)c1,-0.89,–
COc1ccc(/C=C2\SC(=S)N(CC(=O)NNC(=O)c3ccncc3)C2=O)cc1,-3.39,–
Cc1ccc(-n2c(=O)c3cccnc3n2CC(=O)NCc2ccc(F)cc2)cc1C,11.3,–

Compound,"activity change, negative = inhibition [%]",Potency
CC(C)CC(=O)N1CCN(Cc2ccccc2Br)CC1,–,50.1 µM (active)
CCOc1ccc(C(=O)c2cn(Cc3ccccc3OC)c3ccc(F)cc3c2=O)cc1,-19.9,–
CC1CCN(c2ccc([N+](=O)[O-])cc2C(N)=O)CC1,-19.3,–
CCOC(=O)c1c(NC(=O)c2cc(-c3ccc(Cl)cc3)on2)sc2c1CCCC2,-0.226,–
CCOCCCn1c(SCC(=O)Nc2ccc(CC)cc2)nc2ccccc2c1=O,11.4,–
Cc1cc2ccccc2n1CCNC(=O)c1ccc(F)cc1,-14.6,–
CCN(c1ccccc1)S(=O)(=O)c1cc(C(=O)NCc2ccccn2)ccc1C,4.88,–
CC1Cc2ccccc2N1CC(=O)Nc1ccc(S(N)(=O)=O)cc1 (configuration not stated),–,79.4 µM (active)
OC(c1nnc(-c2ccccc2)o1)c1cccs1 (configuration not stated),-17.5,–
O=C(N/N=C/c1ccco1)c1ccc(C(=O)N/N=C/c2ccco2)o1,–,56.2 µM (active)
CCOc1ccc(OCC)c(NC(=O)c2c(C)nn(-c3ccccc3)c2-n2cccc2)c1,-14.5,–
COc1cccc(C(=O)Nc2ccc3oc(-c4ccc5ccccc5c4)nc3c2)c1,-8.57,–
Cc1ccc(NC(=O)C2CCN(S(=O)(=O)c3cc(-c4noc(C)n4)ccc3C)CC2)c(C)c1,-7.07,–
O=C(NC1CCCCC1)c1ccc2c(c1)N(Cc1ccc(Cl)cc1)C(=O)c1ccccc1S2=O (configuration not stated),-6.93,–
COc1ccccc1OCCOc1ccc(/C=C2\C(=N)N3N=C(C)SC3=NC2=O)cc1,-25.9,–
CC(OC(=O)CN1C(=O)COc2ccccc21)C(=O)NCc1ccc(F)cc1 (configuration not stated),13.9,–
O=C(NCCN1C(=O)S/C(=C\c2cccnc2)C1=O)c1cccc(OC(F)F)c1,4.16,–
Cc1ccccc1-c1nc2cc(NC(=O)c3cccc(OCCC(C)C)c3)ccc2o1,7.98,–
COc1ccc(OC)c(NC(=O)CSC2=Nc3ccccc3C3=NC(CC(=O)NCCc4ccccc4)C(=O)N23)c1 (configuration not stated),-15.3,–
O=C(NCCCc1ccccc1)C(=O)c1c[nH]c2ccccc12,-19,–
COc1ccc(CCNCc2c(C(=O)O)c(C)n(Cc3cccc(C)c3)c2C)cc1OC,-16.7,–
COc1ccc(Cn2c(=O)n(-c3ccccc3C)c(=O)c3c4c(sc32)CN(C(C)=O)CC4)cc1,-6.59,–
CC(NC(=O)c1cc(Sc2ccc(F)cc2F)nc2ccccc12)c1ccccc1 (configuration not stated),1.71,–

# Source: PubChem BioAssay AID504333 (National Center for Advancing Translational Sciences (NCATS), 2011)
